Results on eight compounds are retold here after the supplement of paper PMC9262897, “Low-cost anti-mycobacterial drug discovery using engineered E. coli” (Nature Communications, 2022).

Structures can show the parent of a compound that is named as a salt. ± gives the standard deviation of the averaged measurements.

This assay deals with E. coli TESEC Mtb Alr. Put plainly: growth (OD600 after 10 h); higher = more growth (less inhibition). The following applies: compound 0.1 mM. Here is the method:
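TESEC Mtb Alr E. coli, or the Alr+ wild-type control, in 384-well plates with Prestwick library compounds at 0.1 mM and 1% DMSO, across arabinose induction levels of 1E3 to 1E7 nM. Growth is read as OD600 after 10 h at 37 °C in triplicate biological replicates.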

Setting [1] is: arabinose 1000 nM, raw OD600 reference: median of DMSO wells 0.294, cell-free background 0.041.
Where [2] appears, read: arabinose 10000 nM, raw OD600 reference: median of DMSO wells 0.264, cell-free background 0.041.
[3] abbreviates: arabinose 100000 nM, raw OD600 reference: median of DMSO wells 0.201, cell-free background 0.041.
[4] abbreviates: arabinose 1000000 nM, raw OD600 reference: median of DMSO wells 0.193, cell-free background 0.041.
[5] abbreviates: arabinose 10000000 nM, raw OD600 reference: median of DMSO wells 0.146, cell-free background 0.041.

Compound `CC(=O)N1CCN(c2ccc(OCC3COC(Cn4ccnc4)(c4ccc(Cl)cc4Cl)O3)cc2)CC1` (stereo not given) [Ketoconazole] gave a growth under setting [1] of 0.0525 ± 0.0042; a growth under setting [2] of 0.04237 ± 0.00035; a growth under setting [3] of 0.0541 ± 0.0007; a growth under setting [4] of 0.04317 ± 0.0004; a growth under setting [5] of 0.05383 ± 5.8e-05.
On to `CC(=O)Oc1ccccc1C(=O)Oc1ccccc1C(=O)O` [Acetylsalicylsalicylic acid], for which the growth is 0.275 ± 0.0063 under setting [1]; 0.266 ± 0.016 under setting [2]; 0.203 ± 0.011 under setting [3]; 0.181 ± 0.0064 under setting [4]; 0.142 ± 0.0078 under setting [5].
Regarding `Cc1cc2cc3c(C)cc(=O)oc3c(C)c2o1` [Trioxsalen], the growth reads like this: under setting [1], 0.312 ± 0.0079; under setting [2], 0.258 ± 0.008; under setting [3], 0.192 ± 0.0079; under setting [4], 0.161 ± 0.0053; under setting [5], 0.1653 ± 0.0007.
For `Cc1ccccc1C(OCCN(C)C)c1ccccc1` (stereo not given) [Orphenadrine hydrochloride], in that order: 0.26 ± 0.024, 0.266 ± 0.015, 0.189 ± 0.0084, 0.148 ± 0.0039 and 0.159 ± 0.0037.
For the compound `CCCCOc1cc(C(=O)OCCN(CC)CC)ccc1N` [Benoxinate hydrochloride], the growth reads like this: under setting [1], 0.256 ± 0.016; under setting [2], 0.25 ± 0.0055; under setting [3], 0.177 ± 0.015; under setting [4], 0.1482 ± 0.00091; under setting [5], 0.143 ± 0.0029.
On to `CC(C)(C)C(=O)OCOC(=O)[C@@H]1N2C(=O)[C@@H](/N=C/N3CCCCCC3)[C@H]2SC1(C)C` [Pivmecillinam hydrochloride], for which the growth runs as follows: under setting [1], 0.249 ± 0.0036; under setting [2], 0.282 ± 0.0063; under setting [3], 0.326 ± 0.0058; under setting [4], 0.191 ± 0.016; under setting [5], 0.191 ± 0.021.
As for `C[C@]12CC[C@@H]3c4ccc(O)cc4C[C@@H](CCCCCCCCC[S+]([O-])CCCC(F)(F)C(F)(F)F)[C@H]3[C@@H]1CC[C@@H]2O` (stereo not given in full) [Fulvestrant], the growth under setting [1] was 0.296 ± 0.016; the growth under setting [2] stood at 0.27 ± 0.009; the growth under setting [3] is 0.195 ± 0.017; the growth under setting [4] was determined as 0.179 ± 0.012; the growth under setting [5] was determined as 0.137 ± 0.005.
Consider `CC[C@H](c1ccc(O)cc1)[C@@H](CC)c1ccc(O)cc1` [Hexestrol], for which the growth runs as follows: under setting [1], 0.048 ± 0.0092; under setting [2], 0.0398 ± 0.00072; under setting [3], 0.0479 ± 0.0054; under setting [4], 0.0459 ± 0.0019; under setting [5], 0.0616 ± 0.024.
